The panel holds about 83,000 compounds, 20% with a hit somewhere; the sample as a whole holds those more often.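 Each cell line was grown in a 96-well plate and treated with one concentration of compound for 48 hours. Values below 10 were considered active.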 Unmarked numbers belong to inactive results. The source made the active and inactive calls.
What was measured:
Assay in all cases: NCI-60 one-dose screen, 48 h (100 = growth as untreated, 0 = no growth, -100 = all killed)
Conditions in all cases: 10 µM unless noted
NCI-H23 lung = test system: NCI-H23 lung
NCI-H226 lung = test system: NCI-H226 lung
NCI-H322M lung = test system: NCI-H322M lung
HOP-62 NSCLC = test system: HOP-62 NSCLC
HOP-92 NSCLC = test system: HOP-92 NSCLC
NCI-H522 lung = test system: NCI-H522 lung
A549/ATCC NSCLC = test system: A549/ATCC NSCLC
786-0 renal = test system: 786-0 renal
COLO 205 colon = test system: COLO 205 colon
DU-145 prostate = test system: DU-145 prostate
K-562 leukemia = test system: K-562 leukemia
MALME-3M melanoma = test system: MALME-3M melanoma
MDA-MB-231 breast = test system: MDA-MB-231 breast
RXF 393 renal = test system: RXF 393 renal
SF-268 CNS = test system: SF-268 CNS
SF-295 CNS = test system: SF-295 CNS
SF-539 CNS = test system: SF-539 CNS
UACC-257 melanoma = test system: UACC-257 melanoma
M14 melanoma = test system: M14 melanoma

SMILES | growth (NCI-H23 lung) | growth (NCI-H226 lung) | growth (NCI-H322M lung) | growth (HOP-62 NSCLC) | growth (HOP-92 NSCLC) | growth (NCI-H522 lung) | growth (A549/ATCC NSCLC) | growth (786-0 renal) | growth (COLO 205 colon) | growth (DU-145 prostate) | growth (K-562 leukemia) | growth (MALME-3M melanoma) | growth (MDA-MB-231 breast) | growth (RXF 393 renal) | growth (SF-268 CNS) | growth (SF-295 CNS) | growth (SF-539 CNS) | growth (UACC-257 melanoma) | growth (M14 melanoma)
CCCCn1c2cc(OCc3cn(-c4ccc(Cl)cc4)nn3)ccc2c2ccnc(C)c21 | 32.4% | 52.3% | 56.6% | 41.2% | 36.9% | 24.2% | 42.1% | -10.3% (active) | 21.9% | 72.5% | 14.4% | 53.9% | 16.7% | 47.6% | 74.6% | 40.2% | 55% | 33.6% | 40.6%
CCCn1cc(/C=N\N=C2\C(=O)Nc3ccc(C)cc32)c2ccccc21 | 48% | 92% | 47.8% | 75.3% | 37.4% | 13.8% | 63.9% | 64.5% | -16.2% (active) | 66.4% | 17.6% | 51.7% | 34.4% | 11.4% | 46.6% | 71.1% | 33.9% | 58.8% | 56.3%
CCOC(=O)c1sc(/N=C2\NC(=O)/C(=C/c3ccc(N4CCN(C)CC4)cc3)S2)nc1C | 99.3% | 99.7% | 97.6% | 105% | 108% | 77.4% | 89.6% | 87% | 109% | 97.3% | 95.2% | 99.7% | 112% | 112% | 97.3% | 102% | 100% | 110% | 108%
C=C1C(=O)O[C@H]2[C@H]1CC/C(COC(=O)CCC(=O)OC/C1=C/CC[C@@]3(C)O[C@H]3[C@H]3OC(=O)C(=C)[C@@H]3CC1)=C\CC[C@@]1(C)O[C@@H]21 | 58.5% | 84.3% | 96.1% | 85.7% | -1.85% (active) | -69.2% (active) | 88.7% | 40.7% | -55% (active) | 18.7% | 3.55% (active) | -5.56% (active) | -0.376% (active) | -71.4% (active) | 78.8% | 98.4% | 16.6% | 21.4% | 1.21% (active)
N#Cc1nc(-c2ccccc2)oc1S(=O)(=O)NCC(c1ccc(Cl)cc1)N1CCCCC1 (configuration not stated) | 78.5% | 117% | 85.3% | 96.3% | 79.4% | -18.3% (active) | 89.2% | 87.1% | 79.3% | 84.4% | 8.67% (active) | 96.8% | 89.3% | 101% | 78% | 102% | 87.5% | 88.1% | 76.4%
CCOc1ccc(C2N(c3cc(OC)c(OC)c(OC)c3)C(=O)C2(F)F)cc1 (configuration not stated) | 33.6% | 71% | 67.2% | 40.8% | 55.6% | 19.3% | 33.6% | 64.7% | 10.8% | 30.1% | 8.49% (active) | 63.1% | 46.1% | 54.2% | 52.4% | 56.3% | 10.8% | 58.7% | 27.5%
COc1ccc2c(c1)C1(C(=O)N2)C(C#N)=C(c2ccccc2)Nc2c1c(-c1ccccc1)nn2-c1ccccc1 (configuration not stated) | 51.1% | 101% | 60.4% | 66.9% | 55.6% | 85.9% | 36.3% | 62.4% | 60.1% | 49.8% | 70.4% | 63.8% | 45.1% | 64.2% | 52.1% | 69.7% | -3.82% (active) | 87.9% | 72.2%
CC(C)C[C@H](C(=O)O)N(C)C(=O)[C@@H]1CCCN1C(=O)[C@H](C)OC(=O)[C@H](CCC(N)=O)NC(=O)[C@@H]1CCC(=O)N1 | 109% | 101% | 98.5% | 93.4% | 102% | 88.7% | 92.2% | 96.1% | 99.3% | 106% | 93.2% | 109% | 108% | 135% | 97.4% | 93.7% | 97.7% | 95.2% | 99.9%

Source: PubChem BioAssay (NCI)
